From PubChem BioAssay (NCI)
“And” between values parts separate entries of the source, which are not always exact repeats. Equal entries are not always repeated. Compounds without any hit were thinned out: in the full panel of roughly 79,000, 15% have a hit. Unmarked numbers belong to inactive results. The source made the active and inactive calls. Cut-off read from the data, not from the text of the source: active = growth inhibition above about 70%; inactive = the rest.

How the values were obtained:
[1] = NCI Yeast Anticancer Drug Screen. Data for the mec2-1 strain (AID 157); settings: S. cerevisiae mec2-1 strain, hits give high values
In short: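 Strain: mec2-1 (DNA repair/cell cycle alteration). Compound exposure, then growth measured; inhibition expressed relative to vehicle.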

[2] = NCI Yeast Anticancer Drug Screen. Data for the sgs1 mgt1 strain (AID 161);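 note: 0% = growth of cultures given vehicle only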; settings: S. cerevisiae sgs1 mgt1 strain, hits give high values
In short: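 Mutant yeast exposed to compound; growth scored against vehicle-only wells.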

[3] = NCI Yeast Anticancer Drug Screen. Data for the cln2 rad14 strain (AID 165);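 note: 0% = growth equal to vehicle treated cultures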; settings: S. cerevisiae cln2 rad14 strain, hits give high values
In short: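 Compounds are applied to the cln2 rad14 yeast strain, and growth is then compared with that of vehicle-treated cultures to give inhibition.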

[4] = NCI Yeast Anticancer Drug Screen. Data for the bub3 strain (AID 167); settings: S. cerevisiae bub3 mutant strain, hits give high values
In short: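 Part of a panel of yeast mutants defective in DNA damage repair or cell cycle regulation. Each strain is grown with compound, and inhibition is calculated relative to solvent-treated cultures.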

[5] = NCI Yeast Anticancer Drug Screen. Data for the mlh1 rad18 strain (AID 175); settings: S. cerevisiae mlh1 rad18 strain growth inhibition, hits give high values
In short: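 Read-out is yeast growth inhibition, calculated against vehicle-only controls. The compound was applied to a strain engineered with DNA damage repair alterations.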

[6] = NCI Yeast Anticancer Drug Screen. Data for the rad50 strain (AID 155);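 note: 0% = growth of vehicle-only cultures of the same strain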; settings: S. cerevisiae rad50 strain growth inhibition, hits give high values
In short: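 Cells are treated with compound, grown, and their growth is then scored against vehicle-only cultures of the same repair-deficient yeast strain.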

[7] = at 5.0 µM (retest, dose inferred, filed as 0.5)
[8] = at 50.0 µM (retest, dose inferred, filed as 5.0)

| SMILES | growth inhibition [1, 7] | growth inhibition [1, 8] | growth inhibition ([1]; at 50.0 µM) | growth inhibition [2, 7] | growth inhibition [2, 8] | growth inhibition ([2]; at 50.0 µM) | growth inhibition [3, 7] | growth inhibition [3, 8] | growth inhibition ([3]; at 50.0 µM) | growth inhibition [4, 7] | growth inhibition [4, 8] | growth inhibition ([4]; at 50.0 µM) | growth inhibition [5, 7] | growth inhibition [5, 8] | growth inhibition ([5]; at 50.0 µM) | growth inhibition ([6]; at 50.0 µM) | growth inhibition [6, 7] | growth inhibition [6, 8] |
| --- | --- | --- | --- | --- | --- | --- | --- | --- | --- | --- | --- | --- | --- | --- | --- | --- | --- | --- |
| O=C(O)CCC(=O)c1ccc2c(c1)CCCC2 | -9% | 19% | 42.1% | -5% | 0% | 77.2% (active) | 1% | 25% | -24.1% | -16% | -48% | 20.7% | 0% | -6% | 77.6% (active) | – | – | – |
| CCOC1(OCC)C(C)C(c2ccccc2)C(c2ccccc2)C1C (stereo not drawn) | -6% | -4% | 98.8% (active) | -8% | 13% | 8.1% | -4% | -2% | 98.5% (active) | -8% | -5% | 99% (active) | -9% | 9% | 98.7% (active) | – | – | – |
| N=c1c2ccccc2cc2c3ccccc3ccn12 | 47% | 97% (active) | 98% (active) | 56% | 95% (active) | 97.8% (active) | 54% | 93% (active) | 86% (active) | 57% | 95% (active) | 96.5% (active) | 60% | 96% (active) | 96.1% (active) | – | – | – |
| CCCCOc1ccc(CC(O)CN2CCCCC2C)cc1 (stereo not drawn) | 21% | 51% | 52.5% | 33% | 61% | 78% (active) | 36% | 57% | 73.7% (active) | 36% | 71% (active) | 85.6% (active) | 24% | 60% | 51% | – | – | – |
| O=C(CC(C(=O)O)C(c1ccccc1)[N+](=O)[O-])c1ccccc1 (stereo not drawn) | – | – | -5.4% and -10.8% and 16.7% | – | – | 4.4% and 6.3% and -17.4% | – | – | -67.8% and 15.6% and -18.9% | – | – | -9.65% and 9.1% and 5.6% | – | – | -2.55% and 22.1% and 32.6% | -4.1% and 6.9% and 6.55% | – | – |
| CN1c2ccccc2C(c2ccccc2)c2ccc(Nc3ccccc3)cc21 (stereo not drawn) | – | – | – | 98% (active) | 100% (active) | 99.5% (active) | 95% (active) | 99% (active) | 99.2% (active) | 96% (active) | 99% (active) | 99.3% (active) | 98% (active) | 99% (active) | 99.4% (active) | 97.7% (active) | 94% (active) | 99% (active) |
| Oc1ccc(O)c2c1N=NC21c2ccccc2Oc2ccccc21 | – | – | – | 6% | 91% (active) | 83% (active) | 10% | 84% (active) | 86.5% (active) | 5% | 89% (active) | 86.6% (active) | 8% | 95% (active) | 90.8% (active) | 65.6% | 5% | 86% (active) |
| OCC(O)C(O)C(O)C(O)C(O)CO (stereo not drawn) | – | – | 0.1% and 6.15% and -9.7% | – | – | 16.6% and 21.1% and 25.2% | – | – | -45.4% and -8.8% and -1.35% | – | – | 17.6% and -3.1% and 37.1% | – | – | 10.2% and 22.1% and 10.4% | 1% and 8% and 21.3% | – | – |
| Nc1cn(C2OC(CC(c3ccccc3)(c3ccccc3)c3ccccc3)C(O)C2O)c(=O)[nH]c1=O (stereo not drawn) | 97% (active) | 97% (active) | 34.9% | – | – | – | 96% (active) | 96% (active) | 37.5% | 66% | 66% | 46.5% | 97% (active) | 97% (active) | 34.6% | – | – | – |
| C/C(=N\NC(=S)N1CCN(C2CCCCCC2)CC1)c1ccccn1 | -6% | 99% (active) | 65.3% | – | – | – | 8% | 99% (active) | 42% | -17% | 99% (active) | 19.4% | 14% | 99% (active) | 40% | 50.5% | -4% | 99% (active) |
| COc1cc(/C=C2\CCOC2=O)ccc1O | – | – | -1.45% and 31.7% and 1.8% | – | – | -7.55% and 1.8% and -18.2% | – | – | -9.15% and 14.1% and -3.85% | – | – | 3.6% and 13.2% and 9.3% | – | – | -5.35% and -1.3% and -13.3% | 1% and -1.15% and 3.7% | – | – |
| COc1ccc(C2=C(Cl)C(=O)N(c3ccc(C)cc3)C(=O)C2(Cl)Cl)cc1 | -2% | 36% | 96.8% (active) | 24% | 83% (active) | 94.2% (active) | 1% | 19% | 54.3% | -7% | 22% | 76.3% (active) | 12% | 33% | 94% (active) | – | – | – |
| COc1ccc(-c2cc(-c3ccc(OC)cc3OC)[n+](C)c(-c3ccc(OC)cc3OC)c2)cc1 | – | – | – | 98% (active) | 99% (active) | 86.2% (active) | 97% (active) | 98% (active) | 88.2% (active) | 98% (active) | 99% (active) | 81.8% (active) | 97% (active) | 99% (active) | 93% (active) | 90% (active) | 97% (active) | 98% (active) |
| COC1OC(CO)C(O)C(O)C1O (stereo not drawn) | – | – | -5.2% and 1.65% and -23.1% | – | – | -4.3% and -4.25% and -9.9% | – | – | 16.9% and -53.9% and -37.4% | – | – | -12.3% and 5.7% and -2.25% | – | – | 0.8% and 7.3% and -8.25% | -6.55% and -5.05% and -29.2% | – | – |
| Cc1ccc(C(OS(=O)(=O)c2ccc(C)cc2)C(F)(F)F)cc1 (stereo not drawn) | – | – | – | -4% | -13% | 72.9% (active) | 3% | -2% | 15.1% | 0% | 37% | 1.7% | 19% | 2% | 66.2% | 62.6% | -1% | -2% |
| O=C1OC(C(O)CO)C(O)=C1O (stereo not drawn) | – | – | -25.8% and 0.65% and -15.2% | – | – | -4.15% and -7.6% and 14.5% | – | – | -0.75% and -1.55% and 7.15% | – | – | -1.7% and -0.25% and -0.3% | – | – | 1.6% and 8.75% and 6.45% | -17.1% and 7.7% and 12.5% | – | – |
| CCCCCCCSCc1nc2ccccc2c(C)[n+]1[O-] | – | – | – | 0% | 98% (active) | 95.8% (active) | -3% | 98% (active) | 94.8% (active) | -2% | 99% (active) | 98% (active) | 3% | 98% (active) | 97.5% (active) | 96.7% (active) | 2% | 99% (active) |
| OCC(O)C(O)C(O)CO (stereo not drawn) | – | – | -8.1% and 4.3% and 14% | – | – | -16% and 7.05% and 14.4% | – | – | 4.25% and 2.85% and 13.9% | – | – | -45.7% and -5.45% and 0.05% | – | – | -8.35% and -4.45% and 10% | -5.35% and 10.4% and 7.75% | – | – |
